Source: PubChem
Shown are actives, neighbours in structure and some others; about 32% of the full set was active somewhere.
CYP2C19 inh: blockers of cytochrome P450 2C19 activity – biochemical, luminescence, ADME assay, primary screen. 96,000 tested, 21% active. CYP2C19 Supersomes, luciferin-H EGE luminescence, 30 min. P33261. inhibition, % at 5 µM;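 active = CYP2C19 inhibition above a set limit at 5 µM in the primary screen, cut at about 50% in these data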;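 note: plate controls were negative control wells for no effect and 2.5 mM tranylcypromine positive control for full effect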
CYP2C19 activ: human CYP2C19 activators, primary screen, biochemical, luminescence. Cytochrome P450 2C19 (Homo sapiens), P33261. recombinant CYP2C19, luciferin-H EGE luminescence; stronger effect = higher value; 0 = fully inhibited enzyme, 1 = untreated enzyme. activation factor at 5 µM. 96,000 tested, under 10 active. AID 1025, 2008;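 active = activation factor of at least 2 at 5 µM in the primary screen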;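 note: 0 = wells with 2.5 mM tranylcypromine and 1 = vehicle-only wells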
CYP2C9 activ: human CYP2C9 activators, primary screen, biochemical, luminescence; Cytochrome P450 2C9 (Homo sapiens), P11712; recombinant CYP2C9, luciferin-H conversion; stronger effect = higher value; factor 1 = untreated enzyme, 0 = blocked; activation factor at 5 µM; 96,000 tested, 1.4% active;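 active = activation factor of 2 or more for CYP2C9 at a 5 µM dose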;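 note: 0 = sulfaphenazole-blocked wells and 1 = vehicle-only wells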
Target sequence (P11712 whole entry, looked up): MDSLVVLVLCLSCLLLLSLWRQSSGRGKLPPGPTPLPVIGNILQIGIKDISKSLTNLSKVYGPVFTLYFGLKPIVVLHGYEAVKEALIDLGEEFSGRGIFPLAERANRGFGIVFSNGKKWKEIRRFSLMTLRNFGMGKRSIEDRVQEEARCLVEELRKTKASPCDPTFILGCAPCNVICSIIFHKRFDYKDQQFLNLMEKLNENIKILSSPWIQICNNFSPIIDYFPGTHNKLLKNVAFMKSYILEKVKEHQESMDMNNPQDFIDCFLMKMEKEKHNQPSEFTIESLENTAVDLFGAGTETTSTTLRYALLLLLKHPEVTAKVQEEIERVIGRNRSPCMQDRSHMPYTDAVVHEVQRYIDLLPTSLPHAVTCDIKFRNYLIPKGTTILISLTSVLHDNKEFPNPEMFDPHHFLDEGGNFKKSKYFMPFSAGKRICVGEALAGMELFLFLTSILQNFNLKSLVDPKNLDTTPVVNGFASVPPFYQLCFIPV
PostGolgi ctrl: growth inhibition of yeast control strain, primary screen, counter-screen for post-Golgi transport modulator project. 98,000 tested, 5% active. efflux-deficient yeast background strain, growth absorbance A615, 16 h. inhibition, % at 10 µM
CYP2C9 inh: blockers of cytochrome P450 2C9 activity – biochemical, luminescence, ADME assay, primary screen | CYP2C9 Supersomes, luciferin-H conversion | P11712 | AID 777, 2007 | 96,000 tested, 20% active | inhibition, % at 5 µM;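 active = blocking of liver enzyme CYP2C9 beyond about 50% at 5 µM, limit read from the data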
PostGolgi yeast: phenotypic screen on post-Golgi transport, primary screen; post-Golgi transport phenotypic cell assay; inhibition, % at 10 µM; 98,000 tested, 0.9% active; AID 739, 2007;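 note: yeast cells grown in 1536-well plates; yeast grown about 18 h at 30C before absorbance read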
* = called active by the depositor; . = not tested or not shown. Cut-off read from the data, not from the text of the source, unless noted: active = inhibition above about 30%; inactive = the rest.

SMILES	CYP2C19 inh	CYP2C19 activ	CYP2C9 activ	PostGolgi ctrl	CYP2C9 inh	PostGolgi yeast
COc1ccc(C(=O)Oc2ccc3oc(=O)sc3c2)cc1	-5.0	1.1	1	6.0	4.4	3.0
CN(C)/C=N/c1nc2ccc3c(c2s1)CCCC3	81.4*	0.2	0.9	.	7.5	.
CCOC(=O)CSC(C)C(=O)Nc1nnc(C(C)C)s1 (stereo not given)	.	.	.	0.1	.	1.2
O=C(CSCc1ccc(Cl)cc1)N/N=C/c1ccccc1	86.0*	0.1	0.4	14.2	59.6*	1.8
CC(=O)c1ccc2c(c1)C1C=CCC1C(c1ccncc1)N2 (stereo not given)	92.2*	0.1	0.1	-4.2	89.9*	6.4
CCOC(=O)c1cnc(-c2ccccc2)nc1Oc1ccc(Cl)cc1	4.8	1	0.7	-6.1	29.0	1.8
Cc1cc(C)c(N2C(=NC(=O)CCCC(=O)O)SC3CS(=O)(=O)CC32)c(C)c1 (stereo not given)	-5.6	1.1	1.1	-10.6	-8.5	3.5
Cc1cc(NC(=O)CSc2nnc(-c3cccnc3)n2N)no1	-42.3	1.4	1.2	-11.4	-22.0	-7.3
Cc1ccccc1C(=O)NNc1ccc([N+](=O)[O-])cc1	14.8	0.9	1	4.4	-0.4	5.9
O=C(CSc1nc2ccccc2n1CC(=O)N1CCCC1)Nc1ccc2c(c1)OCO2	21.6	0.8	0.7	6.7	29.1	-5.4
Cc1c(F)cccc1NS(=O)(=O)c1ccccc1C#N	58.9*	0.4	0.7	4.6	29.4	-3.2
CC(=O)NC(c1ccccc1)c1cccnc1 (stereo not given)	13.4	0.9	1.1	9.9	-7.8	5.8
O=C1CC(c2cc3c(cc2Br)OCO3)C2=C(CCCC2=O)N1 (stereo not given)	16.3	0.8	0.8	7.0	16.1	4.2
O=C(c1ccccc1)N1CCN(C2CC3CCC2C3)CC1 (stereo not given)	82.3*	0.2	0.8	19.9	20.7	-2.1
COc1cccc(Nc2nc(-c3sc(NC(=O)CC(C)C)nc3C)cs2)c1	83.7*	0.2	0.1	-7.0	85.6*	17.4
Cn1c(SCc2nn[nH]n2)nc2c1c(=O)n(Cc1ccccc1Cl)c(=O)n2C	-3.5	1	0.5	-0.9	54.6*	-3.5
COc1ccccc1OC(C)C(=O)Nc1nc(-c2ccc(S(=O)(=O)N3CCOCC3)cc2)cs1 (stereo not given)	37.0	0.6	0.1	12.9	93.3*	3.3
COc1ccc(S(=O)(=O)Nc2ccc(C)cc2)cc1N(C)S(=O)(=O)c1ccc(Cl)cc1	70.6*	0.3	0.4	4.0	62.2*	2.9
COc1ccc2oc(=O)c(C(=O)N3c4ccccc4CC3C)cc2c1 (stereo not given)	19.5	0.8	0.3	10.9	67.8*	8.9
COc1ccc(C2CC(=O)N3CN(Cc4ccco4)CSC3=C2C#N)cc1 (stereo not given)	8.8	0.9	0.8	3.6	20.4	5.6
Cc1ccccc1C(=O)c1ccc2c(c1)n(C)c(=O)n2C	75.8*	0.2	0.3	3.4	73.7*	-0.6
CN(C)S(=O)(=O)c1cccc(C(=O)OCC(=O)Nc2sccc2C#N)c1	-0.5	1	0.8	-1.1	22.9	-24.4
COc1cccc(-c2csc(N3CCN(C(=S)Nc4ccccc4Cl)CC3)n2)c1	72.6*	0.3	0.4	24.2	63.6*	6.1
CC(=O)c1cc(-c2ccccc2)n(CC(=O)NC2CCCC2)c1C	17.1	0.8	0.8	27.7	21.8	18.3
CSc1nnc(Cn2c(=O)sc3ccccc32)n1-c1ccccc1C	.	.	.	-4.5	.	1.0
SMILES	CYP2C19 inh	CYP2C19 activ	CYP2C9 activ	PostGolgi ctrl	CYP2C9 inh	PostGolgi yeast
COc1ccc(/C=C/C(=O)NC(=S)NCCc2ccc(OC)c(OC)c2)cc1	45.4	0.5	0.7	-12.5	29.6	-3.5
Cc1ccsc1C(=O)NNC(=S)NCC(C)C	91.1*	0.1	0.7	4.2	27.5	4.0
CN(C)c1ccc(/C=C(\C#N)C(=O)Nc2nc3c(s2)CCN(Cc2ccccc2)C3)cc1	46.3	0.5	0.8	4.2	19.7	.
O=C(NCCOC(=O)c1ccc(Cl)c(S(=O)(=O)N2CCCCC2)c1)c1ccncc1	88.9*	0.1	0.1	0.6	90.6*	-0.9
Cc1ccc(N2C(=O)C(Cl)=C(Nc3c(C)n(C)n(-c4ccccc4)c3=O)C2=O)cc1	-8.9	1.1	1.1	33.4*	-5.9	20.4
O=S(=O)(NC1CCCC1)c1ccc(Br)s1	96.5*	0	0.4	20.1	60.9*	9.5
O=C(CCNS(=O)(=O)c1ccc(Cl)cc1)N1CCC2(O)CCCCC2C1 (stereo not given)	-8.9	1.1	0.8	0.4	15.9	-3.4
COc1ccc(OC)c(NC(=O)Cc2nn(C)c(=O)c3ccccc23)c1	.	.	.	-6.6	.	-1.4
COc1cc([N+](=O)[O-])ccc1NC(=O)CCCOc1ccccc1	63.6*	0.4	0.6	17.1	35.3	1.0
COC(=O)C(NC(=O)c1ccc(F)cc1)(Nc1ncc(S(=O)(=O)c2ccc([N+](=O)[O-])cc2)s1)C(F)(F)F (stereo not given)	50.5*	0.5	0.1	0.7	87.9*	4.2
O=C(c1cccc(C(F)(F)F)c1)N1CCOC12CCN(c1ncc(C(F)(F)F)cc1Cl)CC2	8.7	0.9	0.8	19.0	20.4	0.3
CCOC(=O)c1sc(SCC(=O)Nc2ccc(N(C)C)cc2)nc1N	69.0*	0.3	0.4	-7.1	56.9*	1.4
O=C(Nc1ccccc1N1CCN(C(=O)c2ccccc2)CC1)c1cc(Br)ccc1Cl	71.3*	0.3	0.2	30.9*	81.8*	7.8
O=C(OCc1c(Cl)cccc1Cl)c1cccnc1	86.5*	0.1	0.8	2.1	22.0	25.0
CCCCCc1ccc(-c2ccc(=O)[nH]n2)cc1	-8.9	1.1	1	30.7*	-3.6	-6.0
O=C(CN1C(=O)NC2(CCCCCCC2)C1=O)N1CCc2ccccc2C1	6.0	0.9	0.9	29.8	9.1	1.4
CCn1c(SCC(=O)Nc2cc(C)on2)nnc1-c1ccncc1	72.7*	0.3	0.8	3.4	17.5	1.3
O=C(Oc1cccc(NC(=O)c2ccco2)c1)c1ccc(Br)c(S(=O)(=O)N2CCCCC2)c1	26.4	0.7	0.5	8.3	47.6	10.1
O=C1c2ccccc2-c2onc3ccc(NCCCn4ccnc4)c1c23	92.0*	0.1	0	-3.5	97.3*	-9.1
COc1ccc(CN2C(=O)c3cccnc3C2Nc2cc(Cl)ccc2OC)cc1 (stereo not given)	62.6*	0.4	0.5	9.6	48.0	7.5
